# Reference: PubChem BioAssay
# Calls of active or inactive are those of the source. Unless noted, the rule behind the calls is not given here.
# Experiments:
# [1] = resazurin metabolic signal in HepG2 cells – cell-based, resazurin fluorescence, 24 h, PK04 Diversity Set, profiling panel (AID 1172); details: HepG2 viability, higher = more signal
# [2] = budding yeast growth changes without added modifier – OD600, strain BY4716, 24 h, basal condition, primary screen (AID 1173); details: S. cerevisiae BY4716 growth, OD600, 24 h; higher = more signal, called active from +8 up or from −8 down
# [3] = viability profiling in MM1S myeloma cells – cell-based, resazurin fluorescence, basal, 24 h, PK04 Diversity Set, profiling panel (AID 1174); details: higher = more signal, called active from +8 up or from −8 down;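 note: MM1S multiple myeloma cell line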
# [4] = biological target: Dihydroorotate dehydrogenase (quinone), mitochondrial (Plasmodium falciparum (isolate 3D7)) (UniProt Q08210); assay: inhibition of P. falciparum DHODH – biochemical, C-terminal His tag, absorbance 600 nm, primary screen (AID 1175); details: PfDHODH enzyme, DCIP absorbance 600 nm; higher = more signal, called active from +8 up or from −8 down;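 note: recombinant parasite enzyme with a five histidine tag at its C terminus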
# [5] = inhibition of PAO1 biofilm formation – strain PAO1, LB-PBS medium, absorbance 600 nm, primary screen (AID 1176); details: P. aeruginosa PAO1 growth/biofilm, A600, 12 h; higher = more signal
# [6] = growth modulation of vineyard yeast isolate – strain RM11-1a, OD600, basal, 24 h, primary screen (AID 1177);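 note: cultures grown under basal conditions with no added stressor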; details: S. cerevisiae RM11-1a growth, OD600, 24 h; higher = more signal, called active from +8 up or from −8 down
# [7] = growth of efflux-deficient E. coli DRC39 – strain DRC39, OD650, 24 h, E. coli filamentation inducers, primary screen (AID 1178);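 note: growth measured as culture turbidity by optical density at 650 nm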; details: E. coli DRC39 acrAB, higher = more signal, called active from +8 up or from −8 down
# [8] = growth of efflux-deficient E. coli DRC39 – strain DRC39, OD650, 48 h, E. coli filamentation inducers, primary screen (AID 1179);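 note: screen aims at cell division blockers that make cells filament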; details: E. coli DRC39 delta-acrAB growth, higher = more signal, called active from +8 up or from −8 down
# [9] = viability profiling in RPMI8226 myeloma cells – cell-based, resazurin fluorescence, basal, 24 h, PK04 Diversity Set, profiling panel (AID 1180); details: higher = more signal;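 note: RPMI8826 multiple myeloma cell line at 5000 cells per well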
# [10] = biological target: E3 ubiquitin-protein ligase XIAP (Homo sapiens) (UniProt P98170); assay: small molecules binding XIAP protein – biophysical, small-molecule microarray, fluorescence 635 nm, primary screen (AID 1181); details: higher = more signal;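 note: score merges 667 nm emission and signal to noise over triplicate slides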
# [11] = tested on: XIP peptide (Xip251-270) binding; assay: XIP fragment 251-270 binding compounds – biochemical, small-molecule microarray, fluorescence 635/667 nm, 0.1 µg/mL protein, primary screen (AID 1182); details: fluorescent protein binding, 635 nm, higher = more signal, called active from +8 up or from −8 down
# XIP peptide (Xip251-270) = assay: compounds binding XIP fragment 251-270 – biochemical, small-molecule microarray, fluorescence 635/667 nm, 0.5 µg/mL protein, primary screen (AID 1183); details: fluorescence 635 nm, higher = more signal
# [12] = blood-stage malaria parasite viability loss – strain 3D7, DAPI fluorescence, 100 nL, primary screen (AID 1184);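 note: parasites grown inside human red blood cells in medium with human serum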; details: P. falciparum 3D7 growth, 3 d, higher = more signal
# [13] = biological target: Homeobox protein Hox-A13 (Mus musculus) (UniProt Q62424); assay: disruptors of Hoxa13 oligonucleotide interaction – biochemical, fluorescence polarization, labeled oligonucleotide, primary screen (AID 1185); details: Hoxa13:DNA binding, 15 min, higher = more signal, called active from +8 up or from −8 down
# [14] = blockers of DNA damage checkpoint Chk1 activation – imaging, HeLa, hydroxyurea, phospho-Chk1 antibody, percent positive cells, primary screen (AID 1186); details: hydroxyurea-induced phospho-Chk1 immunofluorescence imaging, higher = more signal
# [15] = blockers of DNA damage checkpoint Chk1 activation – imaging, HeLa, hydroxyurea, phospho-Chk1 nuclear intensity, primary screen (AID 1187); details: hydroxyurea-induced phospho-Chk1 immunofluorescence imaging, higher = more signal
# Sequence of Dihydroorotate dehydrogenase (quinone), mitochondrial (Plasmodium falciparum (isolate 3D7)) (Q08210 whole entry, looked up): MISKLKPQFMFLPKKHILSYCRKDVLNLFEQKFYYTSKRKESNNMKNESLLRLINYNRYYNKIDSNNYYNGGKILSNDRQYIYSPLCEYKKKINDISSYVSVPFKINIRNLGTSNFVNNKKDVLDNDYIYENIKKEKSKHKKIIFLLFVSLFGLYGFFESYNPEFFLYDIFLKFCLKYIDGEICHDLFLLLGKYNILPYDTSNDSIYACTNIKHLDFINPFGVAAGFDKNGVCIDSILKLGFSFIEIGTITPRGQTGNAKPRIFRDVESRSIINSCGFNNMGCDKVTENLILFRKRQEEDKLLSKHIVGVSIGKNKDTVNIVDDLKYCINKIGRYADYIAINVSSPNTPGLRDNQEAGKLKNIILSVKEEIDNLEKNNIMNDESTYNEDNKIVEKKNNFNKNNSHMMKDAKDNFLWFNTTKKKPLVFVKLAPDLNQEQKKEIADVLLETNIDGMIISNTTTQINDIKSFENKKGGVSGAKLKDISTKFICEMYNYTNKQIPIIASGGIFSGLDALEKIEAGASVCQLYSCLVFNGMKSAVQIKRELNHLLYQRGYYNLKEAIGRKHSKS
# Sequence of E3 ubiquitin-protein ligase XIAP (Homo sapiens) (P98170 whole entry, looked up, the tested form may be a part): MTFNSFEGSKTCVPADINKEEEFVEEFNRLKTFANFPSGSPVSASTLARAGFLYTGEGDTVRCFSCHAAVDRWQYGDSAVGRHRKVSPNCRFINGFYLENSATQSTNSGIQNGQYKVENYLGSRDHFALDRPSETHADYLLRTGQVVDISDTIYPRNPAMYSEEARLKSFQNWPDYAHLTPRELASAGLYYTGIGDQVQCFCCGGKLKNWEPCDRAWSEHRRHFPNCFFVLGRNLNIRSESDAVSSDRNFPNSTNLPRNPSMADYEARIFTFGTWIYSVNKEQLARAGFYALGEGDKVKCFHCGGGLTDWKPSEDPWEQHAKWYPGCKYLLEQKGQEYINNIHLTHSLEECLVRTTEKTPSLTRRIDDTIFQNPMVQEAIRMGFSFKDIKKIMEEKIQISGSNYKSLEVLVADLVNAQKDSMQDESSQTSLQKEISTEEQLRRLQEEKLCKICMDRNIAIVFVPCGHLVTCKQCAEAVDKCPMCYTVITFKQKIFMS
# Sequence of Homeobox protein Hox-A13 (Mus musculus) (Q62424 whole entry, looked up): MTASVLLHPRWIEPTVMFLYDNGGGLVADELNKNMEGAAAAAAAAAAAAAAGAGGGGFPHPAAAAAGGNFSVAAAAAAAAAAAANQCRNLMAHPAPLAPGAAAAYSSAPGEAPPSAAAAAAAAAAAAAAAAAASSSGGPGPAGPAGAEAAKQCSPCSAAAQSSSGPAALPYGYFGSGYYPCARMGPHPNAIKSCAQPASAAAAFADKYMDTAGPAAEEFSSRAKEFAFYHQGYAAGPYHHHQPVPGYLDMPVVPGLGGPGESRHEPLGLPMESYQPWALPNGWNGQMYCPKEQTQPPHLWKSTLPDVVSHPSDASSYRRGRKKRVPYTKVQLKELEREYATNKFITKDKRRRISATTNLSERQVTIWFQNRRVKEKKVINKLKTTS
SMILES,z-score [1],z-score [2],z-score [3],composite z-score [4],z-score [5],z-score [6],z-score [7],z-score [8],z-score [9],composite z-score [10],composite z-score [11],composite z-score (XIP peptide (Xip251-270)),z-score [12],z-score [13],z-score [14],z-score [15]
CCCC=C(CCC)[C@@H](NP(=O)(c1ccccc1)c1ccccc1)c1ccc(C(F)(F)F)cc1,1.02,0.534 (inactive),0.839 (inactive),0.0197 (inactive),-0.511 (inactive),-0.359 (inactive),0.3 (inactive),-0.93 (inactive),0.495,0.328,-0.185 (inactive),0.258,-0.591,-1.19 (inactive),0.272 (inactive),-0.0984 (inactive)
COCCOC(=O)N1C(=O)[C@@]2(c3cc(C#Cc4ccc(OC)cc4)ccc31)[C@H](C(=O)N1CCCCCCC1)[C@H]1C(=O)O[C@H](c3ccccc3)[C@H](c3ccccc3)N1[C@@H]2c1ccc(O)cc1,0.808,-0.404 (inactive),0.0013 (inactive),-0.458 (inactive),0.721 (inactive),0.868 (inactive),-0.919 (inactive),-1.22 (inactive),-0.206,-0.0501,1.73 (inactive),0.669,-2.31,2.16 (inactive),-0.29 (inactive),-0.537 (inactive)
CN1C(=O)C2C(C1=O)C1C=C(c3ccc(CO)cc3)C2C(c2cccs2)N1Cc1cccc(OC(F)(F)F)c1 (centres undefined),-0.153,-2.49 (inactive),-2.06 (inactive),-1.6 (inactive),-0.387 (inactive),0.476 (inactive),-0.383 (inactive),-0.319 (inactive),-1.08,0.214,0.94 (inactive),0.591,-3.19,-8.09 (active),-0.384 (inactive),-0.0226 (inactive)
CC(C)C[C@@H]1NC(=O)[C@H]2C[C@@H](C(=O)NCCCCCC[N+](C)(C)C)[C@@H](c3cccc(OCCO)c3)N2C1=O,1.15,-0.703 (inactive),0.288 (inactive),-1.16 (inactive),-0.819 (inactive),-0.215 (inactive),0.481 (inactive),0.442 (inactive),0.571,-0.188,0.506 (inactive),0.748,-0.411,-5.33 (inactive),-0.481 (inactive),-0.503 (inactive)
[N-]=[N+]=Nc1ccccc1[C@H]1OC(c2ccc(OCCCO)cc2)=N[C@@]1(CCS(=O)(=O)c1ccccc1)C(=O)N1CCCCC1,0.186,-0.0728 (inactive),-1.63 (inactive),-0.792 (inactive),0.715 (inactive),0.836 (inactive),0.21 (inactive),-0.714 (inactive),-1.64,-0.0884,0.154 (inactive),0.755,-2.19,-1.18 (inactive),-0.483 (inactive),-0.458 (inactive)
COC(=O)[C@@]1(Cc2ccccc2)[C@H]2c3cc(C(=O)N4CCCC4)[nH]c3C[C@H]2CN1C(=O)c1ccccc1,-0.6,0.146 (inactive),-0.89 (inactive),-0.171 (inactive),0.026 (inactive),0.198 (inactive),-0.79 (inactive),-0.548 (inactive),-0.183,-0.247,0.282 (inactive),0.659,-0.0756,-1.8 (inactive),1.1 (inactive),1.21 (inactive)
COc1ccc([Si](C)(C)[C@H]2[C@H](CCn3cc([C@H](O)c4ccccc4)nn3)O[C@@]3(C(=O)N(Cc4cccc(N5C(=O)c6cccc7cccc5c67)c4)c4ccccc43)[C@@H]2C)cc1,-0.717,0.807 (inactive),-1.98 (inactive),0.0064 (inactive),1.42 (inactive),0.378 (inactive),-0.0889 (inactive),-0.216 (inactive),-1.47,-0.0516,0.75 (inactive),0.141,-0.989,-2.01 (inactive),0.169 (inactive),-0.656 (inactive)
CC(C)CN1C(=O)[C@@]2(Cc3ccccc31)c1ccccc1C(=O)N(Cc1ccccc1C(F)(F)F)[C@H]2c1ccc(CO)cc1,0.869,-1.94 (inactive),-0.696 (inactive),-4.83 (inactive),-0.103 (inactive),-2.06 (inactive),0.897 (inactive),1.72 (inactive),0.478,0.661,-0.334 (inactive),-0.0449,-0.141,0.0026 (inactive),-0.417 (inactive),-0.408 (inactive)
CCN(CC)c1ccc(N2CC=CC34O[C@@H]5/C=C\CCC(C)OC(=O)C5[C@H]3C(=O)N(CCO)[C@@H]4C2=O)cc1 (some centres undefined),-0.68,-0.958 (inactive),-0.742 (inactive),0.543 (inactive),-0.593 (inactive),-0.481 (inactive),-0.736 (inactive),-0.949 (inactive),-0.833,0.283,1.27 (inactive),0.461,-1.23,-5.86 (inactive),0.695 (inactive),0.21 (inactive)
